Activity calls are given as the source filed them.
test system: XIP peptide (Xip251-270) binding; assay: XIP fragment 251-270 binding compounds – biochemical, small-molecule microarray, fluorescence 635/667 nm, 0.1 µg/mL protein, primary screen (AID 1182); conditions: fluorescent protein binding, 635 nm, higher = more signal, called active from +8 up or from −8 down

Row | Structure (SMILES) | composite z-score
1 | C=CCN1C(=O)[C@]2(CC=C)N=C(c3ccc(OCCCO)cc3)O[C@@H]2c2ccccc21 | 0.935 (inactive)
2 | CC1CC/C=C\[C@H]2OC34C=CCN(C(C)C)C(=O)[C@H]3N(CCCCCO)C(=O)[C@@H]4C2C(=O)O1 (some centres undefined) | -0.572 (inactive)
3 | COC(=O)[C@@]1(Cc2ccccc2)[C@H]2c3cc(C(=O)N4CCCC4)n(Cc4ccsc4Br)c3C[C@H]2CN1C(=O)c1ccccc1 | 0.427 (inactive)
4 | NCCCCCNC(=O)[C@@H]1C[C@@H]2C(=O)N[C@@H](CCCCN)C(=O)N2[C@@H]1c1cccc(OCCO)c1 | 0.824 (inactive)
5 | CCOC(=O)C1=CC[C@@H](c2ccc([N+](=O)[O-])cc2)N(S(=O)(=O)c2ccc(C)cc2)[C@H]1c1ccccc1 | 0.353 (inactive)
6 | CC(C)c1ccc(NN2C(C(O)c3ccco3)C=CC3C(=O)N(c4ccccc4)C(=O)C32)cc1 (centres undefined) | 0.938 (inactive)
7 | COC1(C)CN(Cc2ccccc2Br)[C@H](/C=C/c2ccccc2)[C@H](Cc2ccccc2)O1 (some centres undefined) | -0.181 (inactive)
8 | CC=CC(O)C1C=CC2C(=O)N(C)C(=O)C2N1N1CCCCC1 (centres undefined) | 0.102 (inactive)
9 | CCOC(=O)C1=CC[C@@H](c2cc(Cl)ccc2Cl)N(S(=O)(=O)c2ccc(C)cc2)[C@H]1c1ccc(OC)cc1 | -0.244 (inactive)
10 | C=C(CCCC)C(=O)CC[C@@H](OC(=O)c1ccccc1-c1ccccc1C(=O)O)c1cccc(OCCO)c1 | 1.03 (inactive)
11 | CC(C)(C)OC(=O)CC[C@@]1(C(=O)O)N=C(c2ccc(OCCCO)cc2)O[C@@H]1c1ccccc1CN=[N+]=[N-] | -0.168 (inactive)
12 | O=C1C[C@]2(c3ccc([N+](=O)[O-])cc3)C(=O)N(Cc3ccccc3)c3cc(CO)ccc3[C@H]2N1CC12CC3CC(CC(C3)C1)C2 | 0.0547 (inactive)
13 | O=C(CS)NCCCCCCNC(=O)[C@@H]1C[C@@H]2C(=O)N3CCC[C@H]3C(=O)N2[C@@H]1c1cccc(OCCO)c1 | 1.97 (inactive)
14 | CN(C)CCCCNC(=O)[C@H]1C[C@H]2C(=O)N[C@@H](CCCCN(C)C)C(=O)N2[C@H]1c1cccc(OCCO)c1 | 1.64 (inactive)

test system: XIP peptide (Xip251-270); assay: compounds binding XIP fragment 251-270 – biochemical, small-molecule microarray, fluorescence 635/667 nm, 0.5 µg/mL protein, primary screen (AID 1183); conditions: fluorescence 635 nm, higher = more signal

Row | Structure (SMILES) | composite z-score
15 | COCC(=C=CC[C@H](O)c1ccc(OCCO)cc1)C[C@H](O)COCc1ccccc1 | 0.698
16 | O=C1NC(=O)C2C1C=CC(C(O)c1cc(C(F)(F)F)cc(C(F)(F)F)c1)N2Nc1ccc(Cl)cc1Cl (centres undefined) | 0.154
17 | COC(=O)[C@H](Cc1ccccc1)N1CC(/C=C/C2CC2)=C[C@@H]1[C@@H](O)Cc1ccccc1 | 0.639
18 | NC(=O)NCC#Cc1ccc2c(c1)[C@]1(C(=O)N2)[C@H](C(=O)Nc2nc3ccccc3s2)[C@H]2C(=O)O[C@H](c3ccccc3)[C@H](c3ccccc3)N2[C@@H]1c1ccc(O)cc1 | 0.6
19 | O=C1O[C@@H](c2ccccc2)[C@@H](c2ccccc2)N2[C@@H](c3ccc(O)cc3)[C@]3(C(=O)Nc4ccc(C#CC5=CCCCC5)cc43)[C@@H](C(=O)N3CCN(c4ncccn4)CC3)[C@H]12 | 0.657
20 | CC(=O)NCCCC[C@@H]1NC(=O)[C@@H]2C[C@H](C(=O)O)[C@H](c3ccc(O)cc3)N2C1=O | -0.0306
21 | COc1cc(CO)cc(I)c1O[C@H]1C=C(C(=O)NCCO)C[C@@H](NCc2ccccc2F)[C@@H]1O | 0.481
22 | O=C1NCC(=O)N2[C@@H]1C[C@@H](C(=O)O)[C@H]2c1ccc(O)cc1 | 0.665
23 | COC(=O)[C@@]1(Cc2ccc(F)cc2)[C@H]2c3cc(C(=O)N4CCCC4)n(CCF)c3C[C@H]2CN1C(=O)c1ccccc1 | -0.352
24 | C[C@]1(C(=O)O)c2ccccc2C(=O)N(Cc2ccccc2)[C@H]1c1ccc(CO)cc1 | 0.416
25 | CCOC(=O)C[C@H]1[C@H](OC(=O)c2ccc(-c3ccccc3)cc2)[C@@H](NC(=O)C2CCCCC2)c2cc(OCCCO)ccc2N1C(=O)c1ccccc1 | 0.379
26 | O=C1O[C@@H](c2ccccc2)[C@@H](c2ccccc2)N2[C@@H](c3ccccc3OCCO)[C@]3(C(=O)Nc4ccccc43)[C@@H](C(=O)NC[C@H](O)c3ccccc3)[C@H]12 | -0.303
27 | C=CC1c2cc(O)c(OC)cc2CCN1Cc1sc2ccccc2c1Cl (centres undefined) | 0.618
28 | CC(C)CN1C(=O)[C@@]2(c3ccc([N+](=O)[O-])cc3)CC(=O)N(CC34CC5CC(CC(C5)C3)C4)[C@@H]2c2ccc(CO)cc21 | -0.0737
29 | COCCOC(=O)N1C(=O)[C@@]2(c3cc(C#Cc4ccc(OC)cc4)ccc31)[C@H](C(=O)N1CCN(c3ncccn3)CC1)[C@H]1C(=O)O[C@H](c3ccccc3)[C@H](c3ccccc3)N1[C@@H]2c1ccccc1OCCO | 0.561
30 | CCOC(=O)C[C@H]1[C@H](OC(=O)Cc2ccc3c(c2)OCO3)[C@@H](NC(=O)Cc2ccc(OC)cc2)c2cc(OCCCO)ccc2N1C(=O)c1ccccc1 | -0.0883
31 | [N-]=[N+]=Nc1ccccc1C[C@]1(C(=O)NCc2ccccc2)N=C(c2ccc(OCCCO)cc2)O[C@H]1c1ccccc1 | 0.813
32 | COC(=O)Cn1c(C(=O)N2CCCC2)cc2c1C[C@H]1CN(C(=O)c3ccccc3)[C@@](Cc3ccc(F)cc3)(C(=O)OC)[C@@H]21 | 0.513

Row | Structure (SMILES) | composite z-score
33 | COc1ccc(NN2C(C(O)c3ccco3)C=CC3C(=O)N(C4CCCCC4)C(=O)C32)cc1 (centres undefined) | 0.68
34 | CCCCN1CC=CC23O[C@@H]4C=CCOC(=O)[C@@H]4[C@H]2C(=O)N(C(C)CO)[C@@H]3C1=O (some centres undefined) | -1.06
35 | COc1ccc(NC(=O)O[C@H]2[C@H](OC(=O)Nc3ccc4c(c3)OCO4)[C@@H](OC(=O)Nc3ccc4c(c3)OCO4)[C@@H](OC)O[C@@H]2CO)cc1 | 0.877
36 | C=CCN1C(=O)[C@]2(CC=C)N=C(c3ccc(OCCCO)cc3)O[C@@H]2c2ccccc21 | 0.707
37 | CC1CC/C=C\[C@H]2OC34C=CCN(C(C)C)C(=O)[C@H]3N(CCCCCO)C(=O)[C@@H]4C2C(=O)O1 (some centres undefined) | -1.17
38 | COC(=O)[C@@]1(Cc2ccccc2)[C@H]2c3cc(C(=O)N4CCCC4)n(Cc4ccsc4Br)c3C[C@H]2CN1C(=O)c1ccccc1 | 0.77
39 | NCCCCCNC(=O)[C@@H]1C[C@@H]2C(=O)N[C@@H](CCCCN)C(=O)N2[C@@H]1c1cccc(OCCO)c1 | 0.793
40 | CCOC(=O)C1=CC[C@@H](c2ccc([N+](=O)[O-])cc2)N(S(=O)(=O)c2ccc(C)cc2)[C@H]1c1ccccc1 | 0.552
41 | CC(C)c1ccc(NN2C(C(O)c3ccco3)C=CC3C(=O)N(c4ccccc4)C(=O)C32)cc1 (centres undefined) | 0.849
42 | COC1(C)CN(Cc2ccccc2Br)[C@H](/C=C/c2ccccc2)[C@H](Cc2ccccc2)O1 (some centres undefined) | -0.13
43 | CC=CC(O)C1C=CC2C(=O)N(C)C(=O)C2N1N1CCCCC1 (centres undefined) | 0.759
44 | CCOC(=O)C1=CC[C@@H](c2cc(Cl)ccc2Cl)N(S(=O)(=O)c2ccc(C)cc2)[C@H]1c1ccc(OC)cc1 | -0.837
45 | C=C(CCCC)C(=O)CC[C@@H](OC(=O)c1ccccc1-c1ccccc1C(=O)O)c1cccc(OCCO)c1 | 0.204
46 | CC(C)(C)OC(=O)CC[C@@]1(C(=O)O)N=C(c2ccc(OCCCO)cc2)O[C@@H]1c1ccccc1CN=[N+]=[N-] | 0.963
47 | O=C1C[C@]2(c3ccc([N+](=O)[O-])cc3)C(=O)N(Cc3ccccc3)c3cc(CO)ccc3[C@H]2N1CC12CC3CC(CC(C3)C1)C2 | -1.46
48 | O=C(CS)NCCCCCCNC(=O)[C@@H]1C[C@@H]2C(=O)N3CCC[C@H]3C(=O)N2[C@@H]1c1cccc(OCCO)c1 | 0.864
49 | CN(C)CCCCNC(=O)[C@H]1C[C@H]2C(=O)N[C@@H](CCCCN(C)C)C(=O)N2[C@H]1c1cccc(OCCO)c1 | 0.675

— PubChem BioAssay
